Experimental findings from PubChem BioAssay are described below.

Calls of active or inactive are those of the source. Unless noted, no rule for the calls is given here.

Test [1] deals with Wnt5a (protein binding on small-molecule microarray). The test can be described thus: small molecules binding Wnt5a protein – biophysical, small-molecule microarray, 635/667 nm fluorescence, primary screen (AID 1142).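 Also: fluorescence read at 667 nm with signal to noise per printed feature.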 The settings on record: 635 nm fluorescence, higher = more signal.
Test [2] in a line: ATP-based viability of Huh7 replicon cells – cell-based, CellTiter-Glo luminescence, basal, 48 h, cytotoxicity control for HCV replication inhibitor project, primary screen (AID 1143).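 Also: Huh7 hepatoma cells carrying a hepatitis C replication reporter with no stimulus; test concentration not given here.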 The settings on record: higher = more signal, called active from +8 up or from −8 down. Background: In antiviral work, replicon cells carry a viral genome segment that copies itself.
Test [3] can be described thus: Pseudomonas biofilm growth suppression – PAO1 strain, BacTiter-Glo luminescence, LB-PBS, primary screen (AID 1144). The settings on record: P. aeruginosa PAO1 biofilm, 12 h, higher = more signal.
A short description of test [4]: basal CRE-LacZ reporter activity in PC12 – cell-based, unstimulated, primary screen (AID 1145). As to conditions: no forskolin, luminescence, 4.5 h, higher = more signal, called active from +8 up or from −8 down.
Test [5] can be described thus: forskolin-driven CRE-LacZ activity in PC12 – cell-based, CRE-LacZ reporter, forskolin-stimulated, primary screen (AID 1146).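 Also: PC12 cells with 6xCRE LacZ reporter stimulated by forskolin 10 µM; beta-galactosidase reporter signal reflecting CREB driven transcription.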 The settings on record: luminescence, 4.5 h, higher = more signal, called active from +8 up or from −8 down.
For test [6], the target named is Streptavidin (Streptomyces avidinii) (UniProt P22629). Nature of the test: compounds binding control protein streptavidin – biophysical, small-molecule microarray, 635/667 nm fluorescence, artefact control for SMM compound annotation, primary screen (AID 1147).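 Also: signal reflects streptavidin binding to arrayed compounds as a control protein.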 The settings on record: higher = more signal.
Sequence of Streptavidin (Streptomyces avidinii) (P22629 whole entry, looked up): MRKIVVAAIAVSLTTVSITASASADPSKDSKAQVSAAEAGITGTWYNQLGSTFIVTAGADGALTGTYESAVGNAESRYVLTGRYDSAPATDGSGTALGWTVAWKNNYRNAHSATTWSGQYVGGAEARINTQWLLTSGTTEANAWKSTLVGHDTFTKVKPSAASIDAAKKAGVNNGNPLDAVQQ
Test [7] in a line: probe aInhba binding on compound microarray – biochemical, small-molecule microarray, 635/667 nm fluorescence, primary screen (AID 1148).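 Also: score merges 667nm spot fluorescence with signal-to-noise for antibody binding to printed compounds.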 The settings on record: higher = more signal.
In test [8] the target is Torsin-1A (Homo sapiens) (UniProt O14656). The test can be described thus: TOR1A wild-type binding on microarray – cell lysate, small-molecule microarray, lysate, 635/667 nm, primary screen (AID 1149). The settings on record: COS7 hTOR1A-WT lysate, 635 nm fluorescence, higher = more signal.
Sequence of Torsin-1A (Homo sapiens) (O14656 whole entry, looked up): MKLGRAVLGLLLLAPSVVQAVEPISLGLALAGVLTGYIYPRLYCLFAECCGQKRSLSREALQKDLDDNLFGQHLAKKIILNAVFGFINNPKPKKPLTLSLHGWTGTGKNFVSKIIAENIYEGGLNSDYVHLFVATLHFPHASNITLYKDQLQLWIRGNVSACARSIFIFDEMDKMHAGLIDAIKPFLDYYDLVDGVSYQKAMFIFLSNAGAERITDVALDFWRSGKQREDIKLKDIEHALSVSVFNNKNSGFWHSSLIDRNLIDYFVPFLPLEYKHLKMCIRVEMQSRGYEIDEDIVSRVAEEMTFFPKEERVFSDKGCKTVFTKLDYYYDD
Test [9] has the same target. The test can be described thus: torsin A mutant lysate binding on microarrays – cell lysate, small-molecule microarray, COS7 lysate, 635/667 nm fluorescence, primary screen (AID 1150).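 Also: score pools 667 nm emission and signal to noise measuring lysate protein binding.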 The settings on record: COS7 hTOR1A mutant lysate, 635 nm fluorescence, higher = more signal.
In test [10] the test system is Sonic hedgehog protein (Shh). The test can be described thus: Sonic hedgehog microarray binding compounds – biochemical, small-molecule microarray, 635/667 nm fluorescence, primary screen (AID 1151).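 Also: Shh protein binding to compounds spotted on small-molecule microarray slides; score combines spot fluorescence intensity with signal-to-noise across triplicate slides.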 The settings on record: 635 nm fluorescence, higher = more signal.
A short description of test [11]: optical density shifts of acrAB sulA E. coli – strain DRC41, OD650, 48 h, E. coli filamentation inducer project, primary screen (AID 1152).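 Also: E. coli MC1000 strain DRC41 lacking acrAB efflux pump and sulA.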 The settings on record: higher = more signal, called active from +8 up or from −8 down.
The nature of test [12]: probe aLefty1 binding on compound microarray – biochemical, small-molecule microarray, 635/667 nm fluorescence, primary screen (AID 1153).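 Also: score merges spot fluorescence with signal-to-noise ratio from the scanned slide images.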 As to conditions: higher = more signal.
Test [13] is described as follows: plasmodial surface anion channel blockers, osmotic lysis – cell-based, P. falciparum Indochina, OD700, 1 h, primary screen (AID 1154). As to conditions: P. falciparum Indochina infected RBC osmotic lysis, higher = more signal, called active from +8 up or from −8 down.
The nature of test [14]: plasmodial surface anion channel blockers, osmotic lysis – cell-based, P. falciparum Indochina, OD700, 2 h, primary screen (AID 1155).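 Also: lysis reports solute entry through the parasite surface anion channel PSAC.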 The settings on record: P. falciparum Indochina infected erythrocytes, higher = more signal, called active from +8 up or from −8 down.
Test [15] is described as follows: changes in parasitized red cell lysis, either direction – P. falciparum Indochina, OD700, 3 h, PSAC antagonist project, primary screen (AID 1156). As to conditions: P. falciparum-infected erythrocytes, osmotic lysis, higher = more signal, called active from +8 up or from −8 down.
The nature of test [16]: plasmodial surface anion channel blockers, osmotic lysis – cell-based, P. falciparum Indochina, OD700, 18 h, primary screen (AID 1157). As to conditions: P. falciparum Indochina infected erythrocytes, osmotic lysis OD700, 18 h; higher = more signal, called active from +8 up or from −8 down.
Test [17] can be described thus: S6 kinase pathway phospho-S6 level changes – cell-based, A549, cytoblot, luminescence, serum-stimulated, primary screen (AID 1158).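 Also: serum-stimulated A549 lung adenocarcinoma cells; signal is phosphorylated S6 detected by cytoblot immunostaining with HRP secondary.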 As to conditions: 5 h, higher = more signal.
The target in test [18] is NADPH oxidase 2 (Homo sapiens) (UniProt P04839). Nature of the test: compounds shifting NOX2 Amplex Red fluorescence – cell-based, HEK293-NOX2, PMA-stimulated, NOX inhibitor project, primary screen (AID 1159). Also: test concentration not given here. The settings on record: 45 min, higher = more signal, called active from +8 up or from −8 down.
Sequence of NADPH oxidase 2 (Homo sapiens) (P04839 whole entry, looked up): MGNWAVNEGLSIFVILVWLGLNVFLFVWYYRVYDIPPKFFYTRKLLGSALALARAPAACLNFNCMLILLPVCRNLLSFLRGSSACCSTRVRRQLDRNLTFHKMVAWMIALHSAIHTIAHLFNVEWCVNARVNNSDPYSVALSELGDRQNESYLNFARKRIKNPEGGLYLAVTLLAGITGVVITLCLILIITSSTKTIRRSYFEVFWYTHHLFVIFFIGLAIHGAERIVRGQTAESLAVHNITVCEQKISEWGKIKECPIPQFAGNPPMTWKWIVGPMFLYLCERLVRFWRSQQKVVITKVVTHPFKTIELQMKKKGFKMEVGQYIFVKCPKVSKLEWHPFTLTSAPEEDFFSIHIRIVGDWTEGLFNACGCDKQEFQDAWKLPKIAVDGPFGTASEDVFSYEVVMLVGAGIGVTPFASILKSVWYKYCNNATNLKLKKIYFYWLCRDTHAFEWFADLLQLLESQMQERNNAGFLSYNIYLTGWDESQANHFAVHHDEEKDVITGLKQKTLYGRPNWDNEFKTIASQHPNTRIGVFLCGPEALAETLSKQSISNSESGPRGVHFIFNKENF
Test [19] addresses NADPH oxidase 4 (Homo sapiens) (UniProt Q9NPH5). Nature of the test: compounds shifting NOX4 Amplex Red fluorescence – cell-based, HEK293-NOX4, tetracycline-induced, NOX inhibitor project, primary screen (AID 1160). As to conditions: HEK293-NOX4, Amplex Red H2O2 fluorescence, 45 min; higher = more signal, called active from +8 up or from −8 down.
The target of test [20] is NADPH oxidase 5 (Homo sapiens) (UniProt Q96PH1). The test can be described thus: compounds shifting NOX5 Amplex Red fluorescence – cell-based, HEK293-NOX5, NOX inhibitor project, primary screen (AID 1161). The settings on record: HEK293-NOX5, ionomycin, 45 min, higher = more signal.
Sequence of NADPH oxidase 5 (Homo sapiens) (Q96PH1 whole entry, looked up): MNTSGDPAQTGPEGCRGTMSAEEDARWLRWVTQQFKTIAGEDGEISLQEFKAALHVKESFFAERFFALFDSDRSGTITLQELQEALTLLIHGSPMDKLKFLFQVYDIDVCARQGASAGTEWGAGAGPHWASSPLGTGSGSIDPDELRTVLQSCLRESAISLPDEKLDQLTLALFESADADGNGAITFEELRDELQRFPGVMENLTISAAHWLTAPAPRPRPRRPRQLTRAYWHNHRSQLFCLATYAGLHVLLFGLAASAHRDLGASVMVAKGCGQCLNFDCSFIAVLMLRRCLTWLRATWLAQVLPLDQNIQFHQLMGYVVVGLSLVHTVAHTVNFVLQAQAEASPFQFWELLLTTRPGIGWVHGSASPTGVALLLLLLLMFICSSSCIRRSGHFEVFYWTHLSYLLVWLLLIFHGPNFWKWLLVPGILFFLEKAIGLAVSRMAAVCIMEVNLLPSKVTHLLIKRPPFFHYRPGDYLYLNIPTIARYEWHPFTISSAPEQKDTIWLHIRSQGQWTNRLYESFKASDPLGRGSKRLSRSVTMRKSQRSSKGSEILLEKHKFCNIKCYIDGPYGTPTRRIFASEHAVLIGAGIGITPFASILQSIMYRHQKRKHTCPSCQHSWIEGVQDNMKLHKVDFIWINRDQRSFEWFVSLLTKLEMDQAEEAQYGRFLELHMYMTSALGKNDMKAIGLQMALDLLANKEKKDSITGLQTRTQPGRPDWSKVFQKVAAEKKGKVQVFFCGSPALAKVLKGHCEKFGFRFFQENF

Sequence of NADPH oxidase 4 (Homo sapiens) (Q9NPH5 whole entry, looked up): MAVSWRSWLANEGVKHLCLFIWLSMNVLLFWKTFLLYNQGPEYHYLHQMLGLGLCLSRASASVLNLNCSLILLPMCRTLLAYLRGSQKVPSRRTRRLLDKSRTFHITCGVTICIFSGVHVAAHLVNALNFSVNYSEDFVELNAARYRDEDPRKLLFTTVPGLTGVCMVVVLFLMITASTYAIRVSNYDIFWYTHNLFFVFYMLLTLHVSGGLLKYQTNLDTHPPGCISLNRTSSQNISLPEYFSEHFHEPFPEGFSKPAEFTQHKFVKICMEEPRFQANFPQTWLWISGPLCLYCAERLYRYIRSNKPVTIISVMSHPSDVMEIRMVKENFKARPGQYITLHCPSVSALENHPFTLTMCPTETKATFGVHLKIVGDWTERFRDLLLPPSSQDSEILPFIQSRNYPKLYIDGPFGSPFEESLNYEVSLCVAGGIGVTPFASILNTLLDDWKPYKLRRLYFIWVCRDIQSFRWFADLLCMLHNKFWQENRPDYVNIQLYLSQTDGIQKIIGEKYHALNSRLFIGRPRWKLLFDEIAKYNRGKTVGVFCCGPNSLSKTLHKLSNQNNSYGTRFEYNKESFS

Regarding `C[C@]12C(=O)N(CCCCCO)[C@@H]3C(=O)N(c4ccc(Cl)cc4)CC=CC31O[C@@H]1/C=C\CCCOC(=O)C12` (stereo not given in full), the composite z-score is -0.937 in [1]; -1.19 in test [6]; -0.179 in [7]; -2.76 in [8]; -1.63 in test [9]; 0.0607 in [10]. In test [12], the composite z-score is -0.0054. Besides, the z-score was -0.297 (inactive) in [2]; 1.45 (inactive) in test [3]; 0.203 (inactive) in [4]; -0.416 (inactive) in test [5]; -1.14 (inactive) in test [11]; -0.198 (inactive) in test [13]. Further, the z-score in test [14] is -0.307 (inactive); in [15], -1.04 (inactive); in test [16], -0.183 (inactive); in test [17], -0.58; in [18], 0.754 (inactive); in [19], 0.055 (inactive). Moreover, the z-score in test [20] worked out at 1.45.
As for `C=C(C)[C@@H]1CC=C(C(O)C2C=CC3C(=O)N(C4CCCCC4)C(=O)C3N2Nc2ccc(OC)cc2)CC1` (stereo not given in full), the composite z-score in test [1] was 0.187; in test [6], 1.12; in test [7] it was -0.0521; in [8] it was -0.0445; in test [9], 0.6; in test [10], 0.966. This molecule also gave a composite z-score in test [12] of 0.203. Besides, the z-score in [2] was -1.7 (inactive); in [3] it was -0.645 (inactive); in [4], 0.369 (inactive); in test [5], -0.317 (inactive); in test [11], -0.441 (inactive); in test [13], 1.75 (inactive). Besides, the z-score in test [14] was 0.415 (inactive); in test [15] it was 0.604 (inactive); in [16], 0.56 (inactive); in test [17], -0.14; in test [18], 0.191 (inactive); in test [19], -1.34 (inactive). The z-score in test [20] is -2.14.
For the molecule `Cc1ccc(S[C@]2(C(=O)NCCN3CCOCC3)CC(=O)N(C3Cc4ccccc4C3)[C@@H]2c2ccc(CO)cc2)cc1`, the composite z-score is -0.2 in [1]; -0.994 in test [6]; -0.125 in [7]; 0.0023 in test [8]; 0.206 in [9]; -0.393 in [10]. For the same molecule, the composite z-score in test [12] came to 0.482. The z-score was -0.73 (inactive) in [2]; -0.396 (inactive) in test [3]; -0.152 (inactive) in test [4]; 1.3 (inactive) in test [5]; 0.293 (inactive) in [11]; 2.1 (inactive) in test [13]. For the same molecule, the z-score in test [14] was 0.0757 (inactive); in test [15], 0.62 (inactive); in test [16], 0.375 (inactive); in [17], -0.348; in [18], -0.66 (inactive); in test [19], -1.82 (inactive). In addition, in test [20], the z-score is -1.58.
Turning to `COC(=O)C(CC#Cc1ccc2c(c1)[C@]1(C(=O)N2)[C@H](C(=O)N2CCc3cc(OC)c(OC)cc3C2)[C@H]2C(=O)O[C@H](c3ccccc3)[C@H](c3ccccc3)N2[C@@H]1c1ccc(OCCO)cc1)C(=O)OC`, the composite z-score in [1] came out at 0.5; in test [6], 1.28; in [7], 0.246; in test [8], 1.28; in test [9], 0.251; in test [10], 1.64. The composite z-score in test [12] was 0.546. For the same molecule, the z-score is -0.201 (inactive) in test [2]; -0.895 (inactive) in test [3]; 0.865 (inactive) in [4]; -0.474 (inactive) in [5]; 0.408 (inactive) in test [11]; 6.17 (inactive) in test [13]. The z-score in test [14] is 2.37 (inactive); in test [15], 1.15 (inactive); in test [16] it was 1.28 (inactive); in test [17] it was 0.237; in test [18] it was 1.26 (inactive); in [19] it was 0.487 (inactive). Also, in test [20], the z-score turned out to be 1.32.
As for `CN1C(=O)C2C=CC(C(O)c3cccc4ccccc34)N(NC(=O)OC(C)(C)C)C2C1=O` (stereo not given), the composite z-score in test [1] was 0.611; in [6], 1.51; in [7], 0.723; in test [8], 0.104; in test [9], 1.41; in test [10] it was -0.271. The molecule also showed a composite z-score in test [12] of 0.966. Besides, the z-score was 0.227 (inactive) in [2]; 0.489 (inactive) in test [3]; 1 (inactive) in test [4]; 0.6 (inactive) in [5]; -0.622 (inactive) in test [11]; 1.15 (inactive) in test [13]. Also, the z-score is 0.564 (inactive) in test [14]; 0.0094 (inactive) in [15]; 0.877 (inactive) in [16]; -1.22 in [17]; -0.492 (inactive) in test [18]; -3.85 (inactive) in [19]. Also, the z-score in test [20] came to 0.409.
`COCCOC(=O)N1C(=O)[C@@]2(c3cc(C#Cc4ccc(OC)cc4)ccc31)[C@H](C(=O)N1CCc3cc(OC)c(OC)cc3C1)[C@H]1C(=O)O[C@H](c3ccccc3)[C@H](c3ccccc3)N1[C@@H]2c1ccc(OCCO)cc1`: the composite z-score in test [1] worked out at 0.4; in test [6], 0.364; in test [7], 0.124; in test [8] it was 0.666; in test [9], 0.528; in [10], 1.69. In addition, the composite z-score in test [12] is 0.0391. Further, the z-score was -0.831 (inactive) in [2]; -0.959 (inactive) in [3]; -1.27 (inactive) in test [4]; -0.194 (inactive) in [5]; 0.59 (inactive) in test [11]; 6.15 (inactive) in [13]. Moreover, the z-score in test [14] was 2.99 (inactive); in test [15], 1.69 (inactive); in [16], 1.42 (inactive); in [17], 0.228; in test [18], -0.306 (inactive); in [19], -1.58 (inactive). In [20], the z-score is -0.623.
Consider `COc1ccc([Si](C)(C)[C@H]2[C@H](CCn3cc(CCO)nn3)O[C@@]3(C(=O)N(Cc4cccc(N5C(=O)c6cccc7cccc5c67)c4)c4ccccc43)[C@@H]2C)cc1`, for which the composite z-score is 0.16 in test [1]; 0.99 in [6]; -0.018 in test [7]; 1.33 in test [8]; 1.22 in test [9]; 1.37 in test [10]. In test [12], this molecule came in with a composite z-score of 0.466. The z-score in [2] is -7.3 (inactive); in test [3], -1.11 (inactive); in [4], 11 (active); in test [5], -1.3 (inactive); in test [11], 0.652 (inactive); in test [13], 5.3 (inactive). Also, the z-score is 2.43 (inactive) in test [14]; 1.32 (inactive) in test [15]; 1.36 (inactive) in test [16]; 0.615 in test [17]; 0.782 (inactive) in [18]; 1.74 (inactive) in test [19]. In addition, in [20], the z-score came to 2.97.
Turning to `COc1ccc([Si](C)(C)[C@@H]2[C@@H](CC(=O)N(CCO)Cc3ccccc3)O[C@]3(C(=O)N(Cc4ccc(N5CCOC5=O)cc4)c4ccccc43)[C@H]2C)cc1`, the composite z-score stood at 0.0838 in [1]; 0.601 in test [6]; 0.027 in test [7]; 0.436 in [8]; 0.0783 in [9]; 1.95 in [10]. Moreover, in test [12], the composite z-score is -0.0891. The z-score is -5.01 (inactive) in test [2]; 0.0675 (inactive) in test [3]; 7.59 (inactive) in [4]; 0.331 (inactive) in test [5]; -1.02 (inactive) in test [11]; 8.87 (active) in [13]. For the same molecule, the z-score was 1.62 (inactive) in [14]; -0.248 (inactive) in test [15]; 0.821 (inactive) in test [16]; -0.16 in [17]; 0.566 (inactive) in [18]; 1.18 (inactive) in test [19]. Besides, in [20], the z-score is 3.4.
